# Test results: PubChem BioAssay (NCI)
# The panel holds about 83,000 compounds, 20% with a hit somewhere; the sample as a whole holds those more often.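 Method: cells in 96-well plates; compound added at one concentration; 48 h incubation; percent growth measured; values under 10 scored active.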 Values without a mark were called inactive. Calls of active or inactive are those of the source.
# Test system: MDA-MB-468 breast
# Test: NCI-60 one-dose screen, 48 h (100 = growth as untreated, 0 = no growth, -100 = all killed)
# Details: 10 µM unless noted
row,Structure (SMILES),growth
1,Cc1c(Cl)cccc1NC(=O)c1sc2nc3c(cc2c1N)C(=O)CCC3,48.6%
2,COc1ccc(-c2[nH]nc(N)c2-c2cc(OC)c3c(c2)OCO3)cc1,33.5%
3,COc1cc2c3c(n(CCCNC4CCCCC4)c(=O)c2cc1OC)-c1cc2c(cc1C3=O)OCO2,78.8%
4,COc1cnc2c(c1)C(=O)c1c-2n(CCCN2CCC(O)CC2)c(=O)c2cc(F)ccc12,-57.2% (active)
5,CCCCC[C@H]1C/C=C2/C(=O)C=C[C@@H]2C/C=C\CCCC(=O)O1,-50.6% (active)
6,Cc1cc(N2CCN(C)CC2)nc(NC2CCCC(Nc3ccnc4cc(Cl)ccc34)C2)n1 (stereo not given),-52.1% (active)
7,Cn1c(=O)c2c3c(oc2c2ccccc21)C(=O)c1ccccc1C3=O,-9.91% (active)
8,O=C(Nc1ccc([N+](=O)[O-])cc1)c1cc2ccccc2cc1O,-8.75% (active)
9,O=[P@@]1(c2ccccc2)O[C@H](COCc2ccccc2)[C@@H](OCc2ccccc2)[C@H](OCc2ccccc2)[C@H]1NCc1ccccc1,14%
10,CC/C(Cc1ccccc1)=C(\c1ccc(OCCN2CCCC2)cc1)c1ccc(OC(C)=O)cc1,62.8%
11,CC(=O)C[n+]1ccc(C)cc1Sc1ccccc1C,82%
12,CCCC(=O)NC(c1cccnc1)c1cc(C)c2cccnc2c1O (stereo not given),19.8%
13,Fc1[nH]nc2ccc([C@@H]3Nc4ccc5[nH]ncc5c4[C@H]4C5CCC(C5)[C@@H]34)cc12 (stereo not given in full),16%
14,C#Cc1cccc(Nc2ncnc3cc(NC(=O)CCl)ccc23)c1,-60.8% (active)
15,Clc1ccc(Sc2nc(NC3CC3)nc(Sc3ccc(Cl)cc3)n2)cc1,91.2%
16,CC[C@H](C)[C@@H]1NC(=O)[C@H]([C@@H](C)O)NC(=O)C(Cc2ccccc2)NC(=O)[C@@H]2CCCN2C(=O)C(C(C)C)NC(=O)C(Cc2ccccc2)NC(=O)CNC(=O)[C@@H]2CCCN2C1=O (stereo not given in full),53%
17,CN(C)c1ccc(/C=C/c2sc3ccc4ccccc4c3[n+]2C)cc1,-86.4% (active)
18,O=C(Cn1cc(CSc2nc3ccccc3o2)nn1)Nc1ccc([N+](=O)[O-])cc1,98.7%
19,O=C1/C(=C/c2ccc(Cl)cc2)COc2ccc(O)cc21,85.1%
20,CN1CCCC1c1cccnc1 (stereo not given),97.1%

row,Structure (SMILES),growth
1,COc1nc2c(cc1S(=O)(=O)c1ccccc1)CCc1c-2cnn1-c1ccc(Cl)cc1,87.6%
2,CCC1=C(c2ccc(OC)cc2)C(C)(C)Oc2cc(O)c(CN3CCCC3)cc21,69.5%
3,C[n+]1cccc(CC(=O)NO)c1,88.3%
4,O=C(N/N=C/c1ccncc1)c1ccccc1Nc1cccc(C(F)(F)F)c1,48.7%
5,CC1=C2[C@@H](CC1)[C@]1(C)O[C@@](C(C)C)(C[C@H]1OC(=O)CO)[C@H]2OC(=O)C1CC1c1ccccc1 (stereo not given in full),93.3%
6,Cc1nn(CCO)c(C)c1N=[N+]([O-])c1c(C)nn(CCO)c1C,-59% (active)
7,COc1ccc(C2C3=C(COC3=O)N(CCO)c3cc4c(cc32)OCCO4)cc1 (stereo not given),32.9%
8,COc1cc(OC)c(C(=O)C(CN(C)C)CN(C)C)cc1OC,-73.3% (active)
9,CC(C)[C@H](CO)Nc1nc(Nc2ccc(C(=O)NCCNS(=O)(=O)c3cccc4c(N(C)C)cccc34)c(Cl)c2)c2ncn(C(C)C)c2n1,-14.1% (active)
10,C1=C\COCc2cc(ccc2OCCN2CCCC2)Nc2nccc(n2)-c2cccc(c2)COC/1,-53.7% (active)
11,O=C1CCc2c(sc3[nH]c(=S)n(-c4ccc(OC(F)(F)F)cc4)c(=O)c23)C1,-4.6% (active)
12,C=C1C(=O)O[C@H]2[C@H]1CC/C(COC(=O)CCCCCCCC(=O)OC/C1=C/CC[C@@]3(C)O[C@H]3[C@H]3OC(=O)C(=C)[C@@H]3CC1)=C\CC[C@@]1(C)O[C@@H]21,-21.6% (active)
13,c1ccc2cc(-c3n(Cc4ccc5ccccc5n4)c4ccccc4[n+]3Cc3ccc4ccccc4n3)ccc2c1,-36% (active)
14,COc1cccc2cc(N(C)c3nc(C)nc4c3CCC4)ccc12,18%
15,O=C1CN(Cc2ccc(C(=O)NO)cc2)C(=O)[C@@H](Cc2ccccc2)N1,109%
16,CN(C)c1ccc2nc3ccc(=N)cc-3sc2c1,38.6%
17,Cc1cc(C)c2c(-c3nnc(N)s3)cc(=O)oc2c1,104%
18,O=C(O)COc1ccc(F)cc1,98.8%
19,NC(=S)N/N=C\c1nccc2c(C(F)(F)F)cccc12,-64.8% (active)
20,O=C1c2cc3c(cc2-c2c1c1ccc(Cl)cc1c(=O)n2CCCn1ccnc1)OCO3,-47.9% (active)
